In PubChem BioAssay AID1159580 (chemical genetic matrix, 2015):
Values joined by “and” are separate entries in the source; they are usually repeats but may differ in a detail not shown here. Equal entries are not always repeated. The campaign covered roughly 5,500 compounds. About 2,000 (36%) were called active. Not shown: some 18% with an inconclusive outcome. Cut-off read from the data, not from the text of the source: active = normalized growth mostly below about 0.91 (no sharp cut-off); inconclusive = no clear call, values can overlap the other calls; inactive = mostly above about 0.92. The list shows a part of the results.

Experiment: chemical genetic growth profiling, strain panel (AID 1159580);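 note: tested at 20 µM; growth read once vehicle control cultures reached saturation at 30 °C; 1 = growth at the plate median or of vehicle wells; lower values mean less growth of the strain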
Conditions: S. cerevisiae deletion strains, growth OD

Measured: normalized growth

CCn1cc(C(=O)O)c(=O)c2cc(F)c(N3CCNCC3)nc21
inactive: locus YAL013W, strain DEP1, hits give low values 1.01 | locus YAL021C, strain ccr4, hits give low values 0.939 | locus YAL026C, strain drs2, hits give low values 0.985 | locus YAL030W, strain snc1, hits give low values 0.982 | locus YBL061C, strain skt5, hits give low values 0.991 | locus YBR009C, strain hhf1, hits give low values 0.992 | locus YBR021W, strain FUR4, hits give low values 1.01 | locus YBR023C, strain chs3, hits give low values 0.983 | locus YBR171W, strain sec66, hits give low values 0.984 | locus YBR229C, strain ROT2, hits give low values 1.01 | locus YBR231C, strain swc5, hits give low values 0.998 | locus YBR279W, strain paf1, hits give low values 0.982 | locus YCL011C, strain gbp2, hits give low values 0.987 | locus YCL016C, strain dcc1, hits give low values 0.986 | locus YCL029C, strain bik1, hits give low values 1 | locus YCL061C, strain MRC1, hits give low values 0.987 | locus YCL069W, strain vba3, hits give low values 0.97 | locus YCR088W, strain abp1, hits give low values 0.982 | locus YDL005C, strain med2, hits give low values 0.978 | locus YDL035C, strain GPR1, hits give low values 1.02 | locus YDL040C, strain nat1, hits give low values 0.983 | locus YDL074C, strain BRE1, hits give low values 1 | locus YDL101C, strain DUN1, hits give low values 1.01 | locus YDL134C, strain PPH21, hits give low values 1.03 | locus YDL185W, strain tfp1, hits give low values 1.03 | locus YDL192W, strain arf1, hits give low values 1.02 | locus YDR001C, strain nth1, hits give low values 0.978 | locus YDR069C, strain doa4, hits give low values 0.982 | locus YDR101C, strain arx1, hits give low values 1 | locus YDR137W, strain rgp1, hits give low values 0.939 | locus YDR159W, strain sac3, hits give low values 0.962 | locus YDR162C, strain NBP2, hits give low values 1.02 | locus YDR195W, strain ref2 0.97 | locus YDR297W, strain sur2, hits give low values 0.971 | locus YDR318W, strain mcm21, hits give low values 1.02 | locus YDR334W, strain swr1, hits give low values 0.974 | locus YDR335W, strain msn5, hits give low values 0.979 | locus YDR388W, hits give low values 1.01 | locus YDR392W, strain spt3, hits give low values 0.946 | locus YDR502C, strain sam2, hits give low values 1.01 | locus YEL003W, strain gim4, hits give low values 0.985 | locus YEL037C, strain rad23, hits give low values 0.975 | locus YEL061C, strain CIN8 (second series), hits give low values 0.979 | locus YEL061C, strain CIN8, hits give low values 1.01 | locus YER015W, strain faa2, hits give low values 0.982 | locus YER016W, strain bim1, hits give low values 0.984 | locus YER110C, hits give low values 1.02 | locus YER111C, strain swi4, hits give low values 0.985 | locus YER155C, strain BEM2 (second series), hits give low values 0.956 | locus YER155C, strain BEM2, hits give low values 1.01 | locus YER167W, strain BCK2, hits give low values 1.03 | locus YFR010W, strain ubp6, hits give low values 0.984 | locus YGL078C, strain dbp3, hits give low values 1.01 | locus YGL086W, strain mad1, hits give low values 1.01 | locus YGL167C, strain pmr1, hits give low values 0.976 | locus YGL173C, strain kem1, hits give low values 0.98 | locus YGL227W, strain vid30, hits give low values 0.987 | locus YGL240W, strain doc1, hits give low values 0.975 | locus YGL248W, strain PDE1, hits give low values 1.01 | locus YGL253W, strain hxk2, hits give low values 0.994 | locus YGR135W, strain pre9, hits give low values 1.03 | locus YGR252W, strain gcn5, hits give low values 1.01 | locus YHR013C, strain ard1, hits give low values 0.966 | locus YHR027C, strain rpn1, hits give low values 0.994 | locus YHR030C, strain SLT2, hits give low values 1.01 | locus YHR079C, strain IRE1 (second series), hits give low values 1.01 | locus YHR079C, strain IRE1, hits give low values 1.03 | locus YHR094C, strain hxt1, hits give low values 1.02 | locus YHR129C, strain ARP1, hits give low values 1.01 | locus YHR142W, strain chs7, hits give low values 0.984 | locus YHR200W, strain rpn10, hits give low values 1.01 | locus YIL066C, strain RNR3, hits give low values 1.02 | locus YIL073C, strain SPO22, hits give low values 1.08 | locus YIL125W, strain kgd1, hits give low values 1.01 | locus YIR030C, strain dcg1, hits give low values 1.01 | locus YJL092W, strain hpr5, hits give low values 0.991 | locus YJL095W, strain BCK1 (second series), hits give low values 0.985 | locus YJL095W, strain BCK1, hits give low values 1 and 1.04 | locus YJL115W, strain asf1, hits give low values 0.963 | locus YJL129C, strain trk1, hits give low values 0.943 | locus YJL134W, strain LCB3, hits give low values 1 | locus YJL154C, strain vps35, hits give low values 0.961 | locus YJL164C, strain tpk1, hits give low values 0.992 | locus YJL166W, strain qcr8, hits give low values 0.981 | locus YJL168C, strain set2, hits give low values 1.01 | locus YJL187C, strain SWE1 (second series), hits give low values 1 | locus YJL187C, strain SWE1, hits give low values 0.981 | locus YJR043C, strain POL32, hits give low values 0.992
